Laboratory results as given in PubChem BioAssay (NCI).
The panel holds about 79,000 compounds, 15% with a hit somewhere; the sample as a whole holds those more often. Calls of active or inactive are those of the source. No stated cut-off is given here; in the data, active means growth inhibition above about 70%; inactive means the rest.

Tests used:
[1] = NCI Yeast Anticancer Drug Screen. Data for the mec2-1 strain (AID 157); details: S. cerevisiae mec2-1 strain, stronger effect = higher value
Method in brief: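 Each compound was tested on mec2-1 yeast, a strain altered in DNA damage repair or cell cycle control. Growth inhibition is reported relative to vehicle.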

[2] = NCI Yeast Anticancer Drug Screen. Data for the rad14 strain (AID 159);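 further: 0% = growth of vehicle-treated control cultures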; details: S. cerevisiae rad14 strain growth inhibition, stronger effect = higher value
Method in brief: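 Screen for anticancer potential: a yeast strain altered in DNA damage repair is grown with compound, and reduced growth is quantified against vehicle controls.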

[3] = NCI Yeast Anticancer Drug Screen. Data for the CLN2oe strain (AID 163);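 further: 0% = growth of vehicle-only control cultures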; details: S. cerevisiae CLN2oe strain, stronger effect = higher value
Method in brief: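 First, the altered yeast strain was treated with each compound; second, its growth was measured; finally, inhibition was derived by comparison with vehicle controls.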

[4] = NCI Yeast Anticancer Drug Screen. Data for the cln2 rad14 strain (AID 165);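 further: 0% = growth equal to vehicle treated cultures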; details: S. cerevisiae cln2 rad14 strain, stronger effect = higher value
Method in brief: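 Test compounds were added to cln2 rad14 yeast cultures; inhibition of growth was then determined by comparison with vehicle treatment.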

[5] = NCI Yeast Anticancer Drug Screen. Data for the bub3 strain (AID 167); details: S. cerevisiae bub3 mutant strain, stronger effect = higher value
Method in brief: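 Screening used yeast with an engineered genetic alteration affecting cell cycle control. Compound-exposed cultures were compared with vehicle cultures, and reduced growth was taken as inhibition.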

[6] = NCI Yeast Anticancer Drug Screen. Data for the wt2 strain (AID 169);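 further: 0% = growth of vehicle-treated yeast cultures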; details: S. cerevisiae wt2 strain growth inhibition, stronger effect = higher value
Method in brief: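 The panel's yeast strains carry defined changes in DNA repair or cell cycle genes. Each strain is grown with compound, and growth loss is scored relative to vehicle.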

[7] = NCI Yeast Anticancer Drug Screen. Data for the mlh1 strain (AID 171);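 further: 0% = growth of vehicle-treated control cultures of the same strain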; details: S. cerevisiae mlh1 strain growth inhibition, stronger effect = higher value
Method in brief: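 Inhibition values reflect reduced yeast growth in the presence of compound, referenced to vehicle controls, using a strain chosen for its alteration in DNA repair or cell cycle control.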

[8] = NCI Yeast Anticancer Drug Screen. Data for the sgs1 strain (AID 173);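 further: 0% = growth of vehicle-only control cultures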; details: S. cerevisiae sgs1 mutant, stronger effect = higher value
Method in brief: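 Vehicle-treated cultures served as reference for growth inhibition of a yeast strain altered in DNA damage repair or cell cycle control after compound exposure.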

[9] = NCI Yeast Anticancer Drug Screen. Data for the mlh1 rad18 strain (AID 175); details: S. cerevisiae mlh1 rad18 strain growth inhibition, stronger effect = higher value
Method in brief: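 Inhibition values reflect reduced growth of mutant yeast versus vehicle-treated controls following compound exposure; the mutations affect DNA damage repair.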

[10] = NCI Yeast Anticancer Drug Screen. Data for the rad18 strain (AID 177); details: S. cerevisiae rad18 mutant growth inhibition, stronger effect = higher value
Method in brief: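 Steps: expose repair-mutant yeast to compound; measure growth; express as inhibition relative to vehicle control.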

[11] = NCI Yeast Anticancer Drug Screen. Data for the rad52 strain (AID 147);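 further: 0% = growth of vehicle-treated control cultures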; details: S. cerevisiae rad52 mutant growth inhibition, stronger effect = higher value
Method in brief: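 Inhibition of yeast growth, referenced to vehicle controls, was the measured output for a strain with defective DNA damage repair.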

[12] = NCI Yeast Anticancer Drug Screen. Data for the wt1 strain (AID 149);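 further: 0% = growth of vehicle-treated wt1 cultures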; details: S. cerevisiae wt1 strain (SPY 50644) growth inhibition, stronger effect = higher value
Method in brief: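 Using yeast strain wt1, compound-induced growth inhibition was determined against vehicle-treated cultures.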

[13] = NCI Yeast Anticancer Drug Screen. Data for the rad50EPP+ strain (AID 151);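 further: 0% = growth of vehicle-treated control cultures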; details: S. cerevisiae rad50 mutant strain, stronger effect = higher value
Method in brief: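 Genetically defined yeast (rad50EPP+, DNA damage repair alteration) is grown with compound, and inhibition of growth is expressed relative to vehicle-treated controls.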

[14] = NCI Yeast Anticancer Drug Screen. Data for the mgt1 strain (AID 153); details: S. cerevisiae mgt1 mutant growth inhibition, stronger effect = higher value
Method in brief: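 In the mgt1 strain, test compounds were added and growth inhibition was determined relative to vehicle-treated controls.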

[15] = NCI Yeast Anticancer Drug Screen. Data for the rad50 strain (AID 155);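 further: 0% = growth of vehicle-only cultures of the same strain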; details: S. cerevisiae rad50 strain growth inhibition, stronger effect = higher value
Method in brief: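 Relative growth inhibition (compound vs vehicle) was measured in yeast with a defined repair-gene alteration.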

[16] = at 5.0 µM (retest, dose inferred, filed as 0.5)
[17] = at 50.0 µM (retest, dose inferred, filed as 5.0)

Measured: growth inhibition

CC1(C)CC(=O)C(C=NC(=S)C(N)=S)=C(O)C1
active: [1]; at 50.0 µM 74.1% | [1]; at 100.0 µM 91% | [3]; at 100.0 µM 96% | [5]; at 100.0 µM 91% | [7]; at 100.0 µM 91% | [9]; [17] 75% | [10]; at 100.0 µM 70%
inactive: [1]; [16] -6% | [1]; at 11.0 µM -41% | [1]; at 33.0 µM -19% | [1]; [17] 22% | [2]; at 1.2 µM -18% | [2]; at 3.7 µM -7% | [2]; at 11.0 µM -16% | [2]; at 33.0 µM -18% | [2]; at 100.0 µM 19% | [3]; at 1.2 µM -35% | [3]; at 3.7 µM -25% | [3]; at 11.0 µM -30% | [3]; at 33.0 µM -10% | [4]; [16] 23% | [4]; [17] 32% | [4]; at 50.0 µM 10.3% | [5]; at 1.2 µM -30% | [5]; at 3.7 µM -20% | [5]; [16] 18% | [5]; at 11.0 µM -24% | [5]; at 33.0 µM -31% | [5]; [17] 38% | [5]; at 50.0 µM 6.15% | [6]; at 1.2 µM -47% | [6]; at 3.7 µM -52% | [6]; at 11.0 µM -59% | [6]; at 33.0 µM -41% | [6]; at 100.0 µM 20% | [7]; at 1.2 µM -31% | [7]; at 3.7 µM -26% | [7]; at 11.0 µM -9% | [7]; at 33.0 µM 6% | [8]; at 1.2 µM -28% | [8]; at 3.7 µM -31% | [8]; at 11.0 µM -29% | [8]; at 33.0 µM -15% | [8]; at 100.0 µM 65% | [9]; [16] -7% | [9]; at 50.0 µM 45.2% | [10]; at 1.2 µM -8% | [10]; at 3.7 µM -4% | [10]; at 11.0 µM -15% | [10]; at 33.0 µM -1%

O=NC1c2cccc3cccc(c23)C1N=O (stereo not given)
inactive: [11]; at 1.2 µM 14% | [11]; at 3.7 µM 33% | [12]; at 1.2 µM 3% | [12]; at 3.7 µM 3% | [12]; at 11.0 µM 20% | [12]; at 33.0 µM 38% | [12]; at 100.0 µM 69% | [13]; at 1.2 µM 11% | [13]; at 3.7 µM 41% | [14]; at 1.2 µM 4% | [14]; at 3.7 µM 12% | [14]; at 11.0 µM 47% | [15]; at 1.2 µM 19% | [15]; at 3.7 µM 49% | [15]; [16] 17% | [1]; at 1.2 µM -2% | [1]; at 3.7 µM 0% | [1]; [16] 13% | [1]; at 11.0 µM -1% | [1]; at 33.0 µM 31% | [1]; at 100.0 µM 45% | [2]; at 1.2 µM 4% | [2]; at 3.7 µM 25% | [2]; at 11.0 µM 40% | [3]; at 1.2 µM 4% | [3]; at 3.7 µM 8% | [3]; at 11.0 µM 24% | [3]; at 33.0 µM 43% | [3]; at 100.0 µM 54% | [4]; [16] 6% | [5]; at 1.2 µM -10% | [5]; at 3.7 µM -20% | [5]; [16] -3% | [5]; at 11.0 µM 16% | [5]; at 33.0 µM 27% | [5]; at 100.0 µM 44% | [6]; at 1.2 µM 2% | [6]; at 3.7 µM 9% | [6]; at 11.0 µM 36% | [7]; at 1.2 µM 2% | [7]; at 3.7 µM 13% | [7]; at 11.0 µM 40% | [8]; at 1.2 µM 7% | [8]; at 3.7 µM 23% | [8]; at 11.0 µM 58% | [9]; [16] 48% | [10]; at 1.2 µM 22%
active: [11]; at 11.0 µM 75% | [11]; at 33.0 µM 90% | [11]; at 100.0 µM 94% | [13]; at 11.0 µM 81% | [13]; at 33.0 µM 92% | [13]; at 100.0 µM 93% | [14]; at 33.0 µM 86% | [14]; at 100.0 µM 94% | [15]; at 11.0 µM 84% | [15]; at 33.0 µM 93% | [15]; [17] 96% | [15]; at 50.0 µM 97% | [15]; at 100.0 µM 94% | [1]; [17] 94% | [1]; at 50.0 µM 94.3% | [2]; at 33.0 µM 92% | [2]; at 100.0 µM 97% | [4]; [17] 92% | [4]; at 50.0 µM 80.5% | [5]; [17] 95% | [5]; at 50.0 µM 89% | [6]; at 33.0 µM 77% | [6]; at 100.0 µM 94% | [7]; at 33.0 µM 88% | [7]; at 100.0 µM 94% | [8]; at 33.0 µM 89% | [8]; at 100.0 µM 95% | [9]; [17] 98% | [9]; at 50.0 µM 97.3% | [10]; at 3.7 µM 70% | [10]; at 11.0 µM 94% | [10]; at 33.0 µM 95% | [10]; at 100.0 µM 95%
